Hits are enriched below; roughly 2.6% of the tested compounds scored in any of these assays.
KCNH2 WT inh: inhibitors of human wildtype KCNH2 potassium channel | Q12809 | U2OS, BacMam KCNH2, thallium flux FluxOr; hits give low values | activity change, % at 1.84 µM | actives 0.37% (n = 340,000) | AID 720551;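 active = maximum activity change below -70%; inconclusive = maximum activity change between -70% and -50%; inactive = maximum activity change above -50%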
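U2OS cells transduced with wild-type KCNH2 virus are loaded with FluxOr dye for 45 min, and thallium flux is measured in kinetic reads before and after stimulation buffer. Rate constants are normalized to DMSO controls.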
TRPV1 agonist: activates the human vanilloid receptor TRPV1; Q8NER1; TRPV1-expressing cells, Fluo-8 calcium influx, agonist mode; activation, % at 8.33 µM; actives 0.19% (n = 320,000); AID 540275; in the data active = activation above about 80%; inconclusive = between about 30% and that limit
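TRPV1-expressing cells were cultured overnight at 35.5C and loaded with Fluo-8 calcium dye for 40 to 90 min at room temperature. After a 10 s baseline, compound was added and calcium influx was read kinetically for 3 min (ex 480/em 520 nm).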
TRPV1 PAM: human TRPV1 potentiation | Q8NER1 | AID 540277 | actives 0.02% (n = 320,000) | TRPV1-expressing cells, Fluo-8 calcium influx, capsaicin EC20 potentiation | potentiation, % at 8.33 µM; in the data active = potentiation above about 80%; inconclusive = between about 30% and that limit
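TRPV1-expressing cells were cultured overnight at 35.5C and loaded with Fluo-8 calcium dye for 40 to 90 min at room temperature. After a 10 s baseline, compound was added and calcium influx was read kinetically for 3 min (ex 480/em 520 nm).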
ClpP mod: qHTS Assay for Activators of ClpP; actives 1.9% (n = 340,000); AID 651965, 2013; Potency, µM (highest dose often 57.5 µM); purified B. subtilis ClpP, FRET peptide cleavage, 20 min; active = well fitted falling curve with a large enough effect; inconclusive = small, poorly fitted or top-dose-only effect; inactive = no such curve, though single readings can be large or run the other way; note: the source files actives as falling curves though it sought activators and does not explain the sign; nearly all actives have a fitted effect of over 65% in size
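ClpP 10 microg/mL final, pH 8 Tris/KCl buffer with BSA, glycerol, Tween-20; compound pinned in; FRET-FV substrate; RT 20 min; Ex320/Em430; ΔFRET vs ADEP 5.8 microM, DMSO, no enzyme.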
KCNH2 3.1 inh: inhibitors of human KCNH2 3.1 potassium channel isoform | U2OS KCNH2 3.1, thallium flux FluxOr; hits give low values | activity change, % (tested at about 1.8 µM) | actives 0.95% (n = 340,000) | AID 720553;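 active = maximum activity change below -70%; inconclusive = maximum activity change from -70% to -50%; inactive = maximum activity change above -50%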;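 note: thallium influx rate constant from kinetic fluorescence after stimulation buffer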
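Thallium flux read-out: FluxOr dye with Red40 quencher in HBSS/HEPES, 45 min at RT. Rate constants from kinetic reads were normalized to positive and negative DMSO controls. Cells: U2OS virally expressing the 3.1 isoform.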
p53 reactivation: mutant p53 re-activation in reporter cells; H1299 p53-A138V BP100-luciferase reporter, luminescence, 24 h; Potency, µM (top dose mostly 92.2 µM), usual class: activators; actives 0.063% (n = 320,000); active = well fitted activation curve with a large enough effect; inconclusive = small, poorly fitted or top-dose-only effect; inactive = no such curve, though single readings can be large or run the other way; note: nearly all actives have a fitted effect of over 45% in size
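H1299 (p53-null), stable ts p53-A138V + BP100-Luc; 1000 cells/well, Opti-MEM/10% FBS; cpd 4 pt, 1:5; 24 h, 37 deg C, 5% CO2; detection reagent 10 min RT; luminescence.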
Hits are given with their value.

Cc1cc(C(=O)Nc2ccc(Br)cn2)sc1C was read as KCNH2 WT inh inactive, TRPV1 agonist 83, TRPV1 PAM inactive, ClpP mod inactive and KCNH2 3.1 inh inactive.
For Cc1ccc(-n2cc(CN3CCC(O)(c4ccccn4)CC3)c(-c3ccc(F)cc3)n2)cc1 the results were KCNH2 WT inh inconclusive, TRPV1 agonist inactive, TRPV1 PAM inactive, KCNH2 3.1 inh -73.3 and p53 reactivation inactive.
`Nc1ccc(C(=O)OCC(=O)N2c3ccccc3Sc3ccccc32)cc1[N+](=O)[O-]` gave KCNH2 WT inh inactive, TRPV1 agonist inactive, TRPV1 PAM inactive, ClpP mod inactive, KCNH2 3.1 inh inactive and p53 reactivation inactive.
For Cc1ccc(C(=O)OCC(=O)NCC2COc3ccccc3O2)cc1 (configuration not stated) the results were KCNH2 WT inh inactive, TRPV1 agonist inactive, TRPV1 PAM inactive, ClpP mod inactive, KCNH2 3.1 inh inactive and p53 reactivation inconclusive.
For N#Cc1ccc(-c2ccco2)nc1SCc1ccccc1 the results were KCNH2 WT inh inactive, TRPV1 agonist inactive, TRPV1 PAM inactive, ClpP mod 10µM, KCNH2 3.1 inh inactive and p53 reactivation inactive.
Screening Oc1c(CN2CCOCC2)cc(CN2CCOCC2)c(O)c1CN1CCOCC1 returned KCNH2 WT inh inactive and KCNH2 3.1 inh inactive.
`CCCC(=O)Nc1ccccc1OCc1cc(=O)n2cc(C)ccc2n1` gave ClpP mod 28.2µM.
O=C(CCn1c(=O)c2ccccc2n(Cc2cccc([N+](=O)[O-])c2)c1=O)N1CCc2ccccc2C1 was read as KCNH2 WT inh inactive, TRPV1 agonist inactive, TRPV1 PAM inactive, ClpP mod 25µM, KCNH2 3.1 inh inactive and p53 reactivation inactive.
Screening CCCNC(=O)N1CCN(c2nc(C(C)C)c3c(c2C#N)CC(C)(C)OC3)CC1 returned KCNH2 WT inh inactive, TRPV1 agonist inconclusive, TRPV1 PAM inactive, ClpP mod inactive, KCNH2 3.1 inh inactive and p53 reactivation inactive.
`Cc1cc(CN(C)C)c(O)c(C2(C)CCCCC2)c1` gave KCNH2 WT inh inactive, TRPV1 agonist inactive, TRPV1 PAM inactive, ClpP mod 22.4µM, KCNH2 3.1 inh inactive and p53 reactivation inactive.
`Cc1ccc(C(=O)OCCN2CCN(c3ncc(C(F)(F)F)cc3Cl)CC2)cc1` gave KCNH2 WT inh inactive, TRPV1 agonist inactive, TRPV1 PAM inactive, ClpP mod 14.1µM, KCNH2 3.1 inh inactive and p53 reactivation inactive.
Screening Cc1cccc(-n2ncc3c(NCc4ccccc4)ncnc32)c1 returned KCNH2 WT inh inactive, TRPV1 agonist inactive, TRPV1 PAM inconclusive, ClpP mod inactive, KCNH2 3.1 inh inactive and p53 reactivation inactive.
For CC1(C)NC(=O)N(CC(O)CNC23CC4CC(CC(C4)C2)C3)C1=O (configuration not stated) the results were KCNH2 WT inh -100, TRPV1 agonist inactive, TRPV1 PAM inactive, ClpP mod 28µM, KCNH2 3.1 inh inactive and p53 reactivation inactive.
For CCOc1ccc2[nH]c(=O)c(CN(Cc3ccccc3OC)C(=O)c3ccccc3)cc2c1 the results were KCNH2 WT inh inactive, TRPV1 agonist inactive, TRPV1 PAM inactive, ClpP mod 32µM, KCNH2 3.1 inh inactive and p53 reactivation inactive.
CN(C)c1ccc(/C=C/c2cc(N(C)C)nc3ccccc23)cc1 was read as ClpP mod inactive.
O=C(Nc1ccnn1C1CCN(Cc2ccc(CO)o2)CC1)c1cccc(F)c1 was read as KCNH2 WT inh inactive, ClpP mod inactive and KCNH2 3.1 inh inactive.
Screening CCc1ccc2c(CN3CCN(S(=O)(=O)c4ccccc4F)CC3)cc(=O)oc2c1 returned KCNH2 WT inh inactive, KCNH2 3.1 inh -75 and p53 reactivation inactive.
`COc1ccc(S(=O)(=O)N2CCN(CC(=O)Nc3ccccc3Cl)CC2)cc1` gave KCNH2 WT inh inactive, TRPV1 agonist inactive, TRPV1 PAM inconclusive, ClpP mod inactive, KCNH2 3.1 inh -88.1 and p53 reactivation inactive.

From PubChem
